Screening results (PubChem)
Compounds with a hit are over-represented: about 19% of the library has one in this group of screens.
SW480 rerep: DNA re-replication induction in SW480 cells; 340,000 compounds, 1.8% hits; SW480 DNA re-replication, Hoechst DNA content imaging, 48 h; AID 624297; Potency, µM (doses to about 46.1 µM), without a hit: top-dose re-replication activation, hits mostly activators; also: potency is read from the fitted curve at half-maximal effect; % of control where 0% means no effect; nearly all actives have a fitted effect of over 55% in size
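Readout is total intensity of Hoechst-stained nuclei, excited at 405 nm and collected at 500-530 nm. Compound treatment lasted 48 hr at 37 C in 5% CO2 before staining.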
MCF10A rerep: inducers of DNA re-replication in MCF 10A breast cells; AID 624296; Potency, µM (series often up to 46.1 µM), inactives show at the highest dose activity, positive = re-replication, hits mostly activators; MCF 10A DNA re-replication, Hoechst nuclear intensity, 48 h; 350,000 compounds, 2.9% hits; also: potency is read from the fitted curve at half-maximal effect; % of control where 0% means no effect; nearly all actives have a fitted effect of over 50% in size
IL-1B inflam inh: inflammasome signaling inhibition, IL-1 beta readout | THP-1 LPS/ATP IL-1B secretion, AlphaLISA, 16 h; hits give low values | activity change, % at 57.5 µM | 360,000 compounds, 4.7% hits; in the data active = activity change below about -50%; inconclusive = mostly about -30% to -49%; also: % is scaled to controls: 0 for no effect and ±100 for the full control effect
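Secreted IL-1B measured by AlphaLISA bead assay after 16 h compound exposure of THP-1 cells; compounds (final up to 57.5 uM) added 1 h before LPS (250 ng/mL) and ATP (1.25 mM) stimulation; lower signal means less secretion.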
TDP1 cell CPT: growth inhibition of DT40 Tdp1-/-;hTDP1 cells with camptothecin (screen for TDP1 inhibitors) | chicken DT40 Tdp1-/-;hTDP1 cells + 20 nM CPT, ATP luminescence, 48 h | Potency, µM (highest dose often 46.2 µM), for inactives: at the top dose activity change, negative = growth inhibition, actives largely listed as inhibitors | 420,000 compounds, 12% hits | AID 686979; also: potency is read from the fitted curve at half-maximal effect; % is scaled to controls: 0 for no effect and ±100 for the full control effect; nearly all actives have a fitted effect of over 55% in size
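Chicken DT40 Tdp1-/- cells stably complemented with human TDP1 were seeded at 400 cells/well in medium containing 20 nM camptothecin, exposed to pin-transferred compounds, and grown at 37 °C for at least 48 hr. Viability was read as ATP luminescence.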
TDP1 cell noCPT: qHTS for Inhibitors of human tyrosyl-DNA phosphodiesterase 1 (TDP1): qHTS in cells in absence of CPT | DT40 Tdp1-/- hTDP1 cells, no CPT, ATP luminescence, 48 h | Potency, µM (titrated, usually from 46.2 µM), for inactives: at the top dose activity change, negative = growth inhibition, actives largely listed as inhibitors | AID 686978, 2013 | 420,000 compounds, 15% hits; also: potency is read from the fitted curve at half-maximal effect; % is scaled to controls: 0 for no effect and ±100 for the full control effect; nearly all actives have a fitted effect of over 55% in size
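Chicken DT40 Tdp1-/- cells stably complemented with human TDP1 were seeded at 400 cells/well with DMSO in place of 20 nM camptothecin. After compound pinning, cells grew at least 48 hr at 37 °C; viability read by CellTiter-Glo luminescence.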
Chronic BCR inh: chronic active BCR signaling inhibition; ABC-DLBCL IkBa-CBG/CBR reporter, luminescence ratio, 4 h; Potency, µM (titrated, usually from 46.1 µM), for inactives: top-dose activity change, negative = inhibition, most hits filed as inhibitors; 340,000 compounds, 0.05% hits; active = well fitted inhibition curve with a large enough effect in the signal ratio, with a control signal flat, not every such curve was filed as active; inconclusive = small, poorly fitted or top-dose-only effect, or effect the other way, or a change in a side signal; the % refers to the signal ratio;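 also: potency is read from the fitted curve at half-maximal effect; plate controls were basal doxycycline-induced cells for no effect and cells given 10 µM MG132 for full effect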
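Cell line TMD8 (human ABC DLBCL), stably expressing tet-inducible CBG68-IkBa fusion and CBR; IMDM/0.5% FBS; cpd up to 46 uM; dox induction, 4 h, 37C/5% CO2; dual luminescence; green/red ratio; MG132 control.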
* marks the source's active call; other numbers are inactive results; ? = inconclusive; nt = no result shown; [ ] = remark or other dose. Unless noted, calls follow the shape of the dose curve; as a rule, active = well fitted curve in the direction sought with a large enough effect; inconclusive = small, poorly fitted or top-dose-only effect, or another doubt; inactive = no such curve, though single readings can be large; an effect the other way counts as inactive or inconclusive.

SMILES	SW480 rerep	MCF10A rerep	IL-1B inflam inh	TDP1 cell CPT	TDP1 cell noCPT	Chronic BCR inh
O=C(c1cc2c(ccc3ccccc32)oc1=O)N1CCCC1	-1%	0%	-52*	4%	-3%	-2%
Cc1cc(C)cc(-n2c(N)c(C(=O)Nc3c(C)n(C)n(-c4ccccc4)c3=O)c3nc4ccccc4nc32)c1	0%	?	-13	7.3µM*	8.2µM*	?
COc1ccc(N(CC(=O)NC2CC3CCC2C3)S(=O)(=O)c2ccc(C)cc2)cc1Cl (centres undefined)	nt	nt	-13	?	23µM*	nt
C#CCN1C(=O)C(O)(CC(=O)c2ccc3c(c2)OCCO3)c2ccccc21 (centres undefined)	-6%	-5%	9	?	23µM*	-1%
COC(=O)c1ccccc1NC(=O)CCS(=O)(=O)c1nc(-c2ccc3c(c2)OCO3)cc(C(F)(F)F)n1	nt	nt	nt	2.9µM*	3.3µM*	nt
COc1ccc(NC(=O)CN(C)C(=O)/C=C/c2ccc(S(=O)(=O)N3CCCCCC3)cc2)cc1	13%	?	-16	?	18µM*	-19%
CCN(CC)CCCNC(=O)c1cc(-c2ccc(Cl)c(Cl)c2)on1	?	?	-21	21µM*	23µM*	9%
COc1ccc(NC(=O)CN(C)C(=O)c2cn(-c3ccccc3)nc2-c2cccnc2)cc1	-2%	10%	14	-26%	?	6%
CCc1ccc(CNC(=O)c2cc3c(=O)n(Cc4cccs4)ccc3nc2C)cc1	nt	nt	nt	18µM*	23µM*	nt
Cc1ccc(S(=O)(=O)N2CCC[C@H]2C(=O)Nc2ccccc2Cl)cc1	6%	1%	-20	4%	16µM*	0%
O=C(NCc1ccccc1)C(c1ccccn1)N(C(=O)c1csnn1)c1ccccc1F (centres undefined)	3%	-19%	0	?	-18%	?
Cc1c(C(=O)NN2CCCCC2)nn(-c2ccc(Cl)cc2Cl)c1-c1ccc(Cl)cc1	4%	13µM*	nt	?	19µM*	nt
CCCN1CCN(CC(=O)Nc2nncs2)CC1	-13%	15%	-5	13%	15%	7%
COc1ccccc1NS(=O)(=O)c1cccc(NC(=O)NCCCl)c1	6%	1%	0	21µM*	?	-2%
COc1cccc(/C=C2\CCc3ccccc3C2=O)c1	0%	-2%	-6	?	?	?
COc1ccc(C(=O)C[n+]2ccc(Cl)c3ccc(Cl)cc32)cc1	nt	nt	nt	7.9µM*	7.9µM*	nt
COc1ccc(Cn2c(-c3ccco3)nc3oc4cc(OC)ccc4c(=O)c3c2=O)cc1	1%	2%	0	?	16µM*	?
Clc1ccc2c(NCc3cccs3)ncnc2c1	1%	7%	50	13µM*	21µM*	1%
COc1cccc(S(=O)(=O)Nc2ccc3c(c2)C(=O)N(C)C[C@H](OC)[C@H](C)CN[C@@H](C)CO3)c1	nt	nt	16	7%	-4%	nt
Cc1ccc(C)c(-n2nnc(-c3nc(-c4ccccc4C)no3)c2C)c1	nt	nt	nt	16µM*	15µM*	nt
COc1ccc(NC(=O)C[C@H]2C(=O)N(Cc3ccccc3)C[C@@H]2C)cc1	nt	nt	0	-6%	-27%	nt
COc1cccc(CNC(=O)C2CCC(CNS(=O)(=O)c3ccc(Br)s3)CC2)c1 (centres undefined)	nt	nt	nt	23µM*	?	nt
COc1ncc2nc(CCc3ccccc3)c(=O)n(CCc3ccccc3)c2n1	nt	nt	nt	?	-1%	nt
O=C(c1cnccn1)N1CCC2(CC1)CN(Cc1cc(C(F)(F)F)cc(C(F)(F)F)c1)C2	nt	nt	nt	3%	-20%	nt
CN(C)CCCN1c2ccc3ccccc3c2Sc2cccc(Cl)c21	?	?	-96*	?	?	nt
SMILES	SW480 rerep	MCF10A rerep	IL-1B inflam inh	TDP1 cell CPT	TDP1 cell noCPT	Chronic BCR inh
Cc1[nH]n(C(N)=S)c(=O)c1N=Nc1ccc(Br)cc1	-16%	-9%	9	23µM*	16µM*	?
O=C(/C=C\NCC(=O)c1ccccc1)c1ccc2ccccc2c1	-6%	?	-54*	-29%	?	0%
CCC1CCCCN1C(=O)COc1ccc2c(c1)OCO2 (centres undefined)	-1%	10%	?	-3%	12%	-2%
COc1ccc(N(CC(=O)N2CCc3ccccc3C2)S(=O)(=O)c2ccccc2)cc1	-12%	-52%	?	18µM*	18µM*	13%
CC1CCC(NC(=O)c2cc3ccccc3cc2O)CC1 (centres undefined)	-20%	13%	-3	?	?	?
COc1ccc(Cl)cc1NC(=O)CN(C)C(=O)c1ccc(OCc2ccccc2)c(OC)c1	6%	15%	-4	?	23µM*	?
CCC1CN(Cc2c(C)nc3sccn23)Cc2cc(OC)ccc2O1 (centres undefined)	nt	nt	nt	-3%[9.04 µM]	-6%	nt
CCCS(=O)(=O)c1nc(S(=O)(=O)c2ccc(C)cc2)c(N2CCC3(CC2)OCCO3)s1	-8%	1%	-12	-26%	-4%	-12%
COc1ccc(N2CCC(CNC(=O)Nc3ccc(C)c(C)c3)C2)cc1 (centres undefined)	0%	15%	-10	-23%	?	?
Cc1ccc(C)c(N2CCN(C(=S)Nc3ccc4nc(N5CCN(C)CC5)cc(C)c4c3)CC2)c1	-14%	?	22	16µM*	12µM*	?
COc1ccc(C(=O)NNC(=S)NC(=O)c2cccc([N+](=O)[O-])c2)cc1	4%	2%	56	?	18µM*	nt
CCOc1ccccc1NC(=O)c1c(NCc2ccc(C)o2)sc2c1CCC(C)C2 (centres undefined)	nt	nt	nt	-11%	-16%	?
COc1ccc2oc(C(=O)OCC(=O)Nc3ccc(C(=O)N(C)C)cc3)c(C)c2c1	-5%	12%	32	3%	14%	1%
Cc1ccc(N2C(S)=C(C#N)C(=O)NC2c2ccco2)cc1 (centres undefined)	4%	14%	39	23µM*	?	?
CCOC(=O)N(C)c1c(CC)nc2c(OCc3ccc(S(C)(=O)=O)cc3)cccn12	nt	nt	3	-20%	-20%	nt
CC(C)c1ccc(NC(=O)CN2C=NS(=O)(=O)c3ccccc32)cc1	nt	nt	nt	0%	-18%	8%
CC(C)C[C@@H](CO)N1CCN(Cc2ccc([N+](=O)[O-])cc2)CCC1=O	-9%	25%	3	?	?	-4%
Cc1ccc(N=N/C(=C\O)C(=O)c2ccncc2)cc1	10%	?	-7	?	?	-25%
